Reference: PubChem BioAssay AID504652 (National Center for Advancing Translational Sciences (NCATS), 2011)
Out of some 360,000 compounds screened, about 11,000 (3.1%) were called active. The list comes from a sample in which actives are over-represented; it also holds similar structures and randomly drawn compounds. Values without a mark were called inactive. Cut-off read from the data, not from the text of the source: active = activity change below about -30%; inactive = the rest.

molecular target: D(1A) dopamine receptor (Homo sapiens) (UniProt P21728); assay: Antagonist of Human D 1 Dopamine Receptor: qHTS; conditions: HEK293 TREx D1 cells, calcium flux, dopamine EC80; at 10 µM; hits give low values
Sequence (P21728 whole entry, looked up): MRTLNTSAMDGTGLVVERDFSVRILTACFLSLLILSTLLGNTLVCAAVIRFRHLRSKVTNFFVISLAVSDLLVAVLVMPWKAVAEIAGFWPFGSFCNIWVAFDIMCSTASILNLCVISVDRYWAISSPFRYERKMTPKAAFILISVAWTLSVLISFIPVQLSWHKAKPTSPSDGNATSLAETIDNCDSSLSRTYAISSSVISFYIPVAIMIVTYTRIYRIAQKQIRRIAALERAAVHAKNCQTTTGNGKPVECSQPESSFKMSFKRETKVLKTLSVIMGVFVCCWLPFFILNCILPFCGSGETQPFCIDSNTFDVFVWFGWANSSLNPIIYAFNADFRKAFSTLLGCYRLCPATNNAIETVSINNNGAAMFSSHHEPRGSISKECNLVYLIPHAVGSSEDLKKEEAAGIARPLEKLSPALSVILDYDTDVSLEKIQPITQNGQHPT
Outline: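 After overnight tetracycline induction at 30 C, force-coupled D1 HEK293 cells took up a no-wash calcium dye at room temperature. Compounds were added and monitored 180 s, and the response to EC80 dopamine was then recorded.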
% is set by controls: 0 for no effect and ±100 for the full control effect.

SMILES | activity change, negative = inhibition
COc1cc(C(=O)N2CCN(C/C=C/c3ccccc3)CC2)cc(OC)c1C | 6.67%
O=C(CCN1CCN(c2ccccc2)CC1)NNC(=S)Nc1ccccc1 | -7.38%
CCNS(=O)(=O)c1ccc(NC(=O)Nc2cccc(OC)c2)cc1 | -47.6% (active)
CCCN(CCC)C(=O)Cn1c(=O)n(-c2ccc(Cl)cc2)c(=O)c2c3c(sc21)CCCCC3 | 10.1%
Cc1cccc(NC(=O)N2CCN(C)c3ncccc32)c1C | -0.945%
CCOC(=O)N1CCc2c(sc(NCc3cccc(F)c3)c2C(=O)Nc2ccccc2OCC)C1 | -17.6%
CCCCC(=O)Nc1nc(C)c(-c2csc(Nc3ccc(Cl)cc3)n2)s1 | 103%
O=C(NCc1nnc(C(=O)Nc2ccc(C(F)(F)F)cc2Cl)o1)c1ccccc1 | -10%
COc1ccc(-c2cn3c(n2)sc2cc(C(=O)Nc4ccccc4F)ccc23)cc1 | -2.21%
CC(=O)c1c(C)n(-c2ccc(C)cc2)c2ccc(O)cc12 | -50.8% (active)
COc1ccc(OCC(O)CN(C)C(=O)C(C)Oc2ccccc2)cc1 (stereo not given) | -13.9%
CC(=O)c1ccc(NC(=O)C2CC(=O)Nc3nc4ccccc4n32)cc1 (stereo not given) | -16%
COC(=O)c1sccc1NN1C(=O)c2ccccc2C1=O | -47.9% (active)
COc1ccc(NC(=O)CCN2CCN(CCO)CC2)cc1 | -14%
S=C(NCC1COc2ccccc2O1)Nc1ccc(Br)cc1 (stereo not given) | -47.7% (active)
Cc1cccc(CC(=O)Nc2cccc(-c3cn4cccnc4n3)c2)c1 | -7.29%
Cc1cccc(-n2ncc(C(=O)N3CCN(c4ccc(Cl)cc4)CC3)c2C2CCN(C(=O)OC(C)(C)C)CC2)c1 | 1.41%
CC(C)Cc1nnc(NC(=O)CCc2ccccc2)s1 | 3.92%
CCOc1cc(NC(=S)NCc2ccco2)c(OCC)cc1NC(=O)c1ccco1 | -1.48%
Cc1cc(C)c(NC(=O)CSc2nc3nccnc3c(=O)n2CCc2c[nH]c3ccccc23)c(C)c1 | 1.52%
COc1ccccc1C(=O)Nc1ccc(C)c(S(=O)(=O)N2CCCCC2)c1 | -2.3%
CCN(CC)CCNc1ncnc2c1cnn2-c1cc(Cl)ccc1C | -31% (active)
Cc1ccc(NS(=O)(=O)c2ccc3c(c2)n(C)c(=O)c(=O)n3C)c(C)c1 | 3.25%

SMILES | activity change, negative = inhibition
Cc1oc(C)c2c(=O)cc(-c3ccc4c(c3)OCO4)cc(OC(=O)c3ccc(Cl)cc3)c12 | -1.78%
O=C1Nc2cc(Cl)c(Cl)cc2N(O)N1c1ccccc1Cl | -7.41%
CCn1c(=O)c(=O)n(CC)c2cc(N3CCCCC3)c(NC(=O)c3cccc(F)c3)cc21 | 4.44%
CN(c1ccccc1)S(=O)(=O)c1cccc(NC(=O)Cc2c(F)cccc2Cl)c1 | -47.4% (active)
S=c1[nH]nc(NCCc2ccccc2)s1 | 0.618%
COC(=O)c1ccc(NC(=O)c2cnn(-c3ccc(Cl)cc3)c2C2CCN(C(=O)OC(C)(C)C)CC2)cc1 | 8.43%
COc1cc(CN2CCN(Cc3ccc(C)cc3)CC2)c([N+](=O)[O-])cc1OC | 5.79%
Oc1c(C(c2ccccn2)N2CCOCC2)ccc2cccnc12 (stereo not given) | -33.9% (active)
COc1ccc(S(=O)(=O)n2cnc3ccccc32)c(C)c1 | -34% (active)
COc1ccc(-n2nc3c(c2NC(=O)Cc2cccc(C)c2)CS(=O)C3)cc1 (stereo not given) | -10.2%
Cc1ccc(OC(=O)CSc2nnc(-c3cccs3)o2)cc1 | -6.25%
COc1ccccc1NC(=O)Cn1cnc2ccc(S(=O)(=O)N3CCC(C)CC3)cc2c1=O | 0.0222%
COc1ccccc1NC(=O)CN1C(=O)c2ccccc2Sc2ccc(C(=O)N3CCCC3)cc21 | 9.27%
Cc1nn(-c2ccccc2)c(Cl)c1/C=C/C(=O)c1ccc(O)cc1 | -19.2%
O=C(NCc1ccccc1CN1CCCC1)c1cccc(S(=O)(=O)Nc2ccc(F)cc2)c1 | 2.42%
COc1ccc(CSc2nnnn2-c2ccc(O)cc2)cc1F | -36.7% (active)
N/C(=N\OC(=O)CCc1ccccc1)c1ccc(Cl)cc1 | -6.68%
CC1=Nc2cc(C(=O)N3CCC(C)CC3)ccc2Sc2ccc(Cl)cc21 | 5.84%
O=C(NCc1ccco1)C1CCCN(S(=O)(=O)c2cnc[nH]2)C1 (stereo not given) | 6.39%
Cc1nn(C(C)C(=O)Nc2ccc(C(C)C)cc2)c(=O)c2c1sc1ccccc12 (stereo not given) | -14.9%
CN(Cc1ccccc1)C(=O)c1cccc(C(=O)N(C)Cc2ccccc2)c1 | -2.18%
COc1ccc(OCC(=O)OCC(=O)Nc2ccc(S(=O)(=O)N3CCCCC3)cc2)cc1 | -15.5%
